Source: PubChem BioAssay
The entries come from a sample that favours hits as a whole.
Pf Dd2 growth: Plasmodium falciparum Dd2 growth inhibition; 120,000 compounds, 4.3% hits; P. falciparum Dd2 growth, SYBR Green, 72 h; Potency, µM (doses to about 28.9 µM), without a hit: top-dose activity, negative = inhibition, actives largely listed as inhibitors; active means well fitted inhibition curve with a large enough effect;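 further: plate controls were DMSO vehicle for no effect and reference drug for full effect; nearly all actives have a fitted effect of over 65% in size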
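Readout: SYBR Green fluorescence, 485 nm excitation, 535 nm emission, after ~16 h lysis at 37C. Before that, Dd2-infected red cells (2.5% hematocrit) grew 72 h with compound, 29 uM top final concentration.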
* = called active by the depositor; i = inactive; [ ] = dose if it differs, or a comment. Potency means the concentration at half of the fitted maximal effect.

SMILES	Pf Dd2 growth
COc1cc(-c2nc(-c3c(C)noc3C)cc3cc(C)oc23)ccn1	11µM*
COc1ccc(OC)c([C@@H]2Nc3ccc(C(=O)O)cc3[C@@H]3C=CC[C@@H]32)c1	12%
CC1(C(=O)Nc2cccc(F)c2)CCCCC(=O)N1 (configuration not stated)	i
O=C([C@@H]1C[C@H](Oc2cccnc2)CN1C(=O)NC1CCCCC1)N1CCOCC1	37%
O=C(c1ccc2[nH]ccc2c1)N1CC(CO)C2(CCNCC2)C1 (configuration not stated)	-8%
O=C(CCn1ccn2nc3c(c2c1=O)CCCC3)NC1CCCCC1	i
COc1ccc(NC(=O)Cn2nc(C(F)(F)F)c3c2CCCC3)cc1OC	-7%
COCCN1CCN(C[C@@H]2C=C(C)[C@H](Cc3nnc(-c4cccnc4)o3)C[C@H]2C(C)C)CC1	-16%
O=S(=O)(C1CC1)N1CCC(n2cnnc2-c2ccccc2)CC1	34%
CSCC(=O)N[C@H]1CCN2C(=O)c3cc(-c4cccc(C(F)(F)F)c4)ccc3NC(=O)[C@H]12	i
COc1ccc(CN2CCCC(CO)(CC3CC3)C2)c(F)c1 (configuration not stated)	13µM*
O=C(NCCc1ccccc1)c1ccc(Cn2c(SCc3cccc(F)c3)nc3cccnc32)cc1	13µM*
COC(=O)N1CCc2nc(-c3ccccc3)nc(-c3ccc(Cl)cc3)c2C1	i
COCCCNC(=O)Cc1csc2nc(C)c(-c3cc(C)n(-c4ccccc4F)n3)c(=O)n12	-10%
CCOC(=O)C1=C(C)N=C2SC=C(CC(=O)NC3CC3)N2C1c1cccc([N+](=O)[O-])c1 (configuration not stated)	0%
COc1cc(=O)n2c(c1C(=O)Nc1cc(Cl)ccc1C)CCCC2	8%
CCC(=O)Nc1ccccc1-c1nc2ccccc2n(C(CC)C(=O)Nc2cccc(Cl)c2)c1=O (configuration not stated)	i
COc1ccc(CCCNc2cc(C3CC(O)C3)ncn2)cc1 (configuration not stated)	-11%
COc1ccc(CNC2(Cc3cc(COc4ccccc4)on3)COC2)cc1	-18%[44.1 µM]
CCN1c2cc(C(=O)Nc3ccc(Cl)c(Cl)c3)ccc2C(=O)N2CCCCC21 (configuration not stated)	-8%
CCN(CC)c1cc(CCC(=O)NCCN2CCCCCC2)ccn1	3.5µM*
COc1ccc(CNC(=O)C[C@@H]2CCNC[C@@H]2Cc2cc(CN(C)Cc3ccccc3)on2)cc1	i
CC(C)(Oc1nn(CC2CC2)c2ccc(CN3CCCC3)cc12)C(=O)NCC(F)(F)F	13µM*
COc1cc(-c2nc3ncccn3c2Nc2ccc(C)cc2C)ccc1O	13µM*
CCOC(=O)C(C)N1CCOc2c(O)cc(-c3cccc(Cl)c3)cc2C1 (configuration not stated)	11µM*
SMILES	Pf Dd2 growth
O=C(NCCC1=CCCCC1)c1noc(-c2ccc[nH]c2=O)n1	i
CCn1cc(S(=O)(=O)c2cccc(C)c2)c(=O)c2cc(F)c(N3CCN(c4ccccc4)CC3)cc21	i
C=CCN1CC(C(=O)N2CCn3nc(Cc4ccccc4)cc3C2)CC1=O (configuration not stated)	0%
COc1ccc(-c2noc([C@@H]3C[C@H](NS(=O)(=O)c4ccccc4)CN3C)n2)cc1	i
O=C(NCC(c1ccc(Cl)cc1)N1CCCCC1)c1ccc(F)cc1 (configuration not stated)	-13%
NC(=O)Cn1ccn2nc3c(c2c1=O)CCCC3	-6%
COc1cc(CNCCc2ccccc2C)ccc1OCC(O)CN1CCOCC1 (configuration not stated)	11µM*
O=C(c1ccc2c(c1)C1(CCN(CC3CC3)C1)CN2Cc1ccccc1)N1CCOCC1 (configuration not stated)	i
COc1ccc(C2Cn3cnc(-c4nc(-c5ccc(SC)cc5)no4)c3CO2)cc1 (configuration not stated)	i
C[C@]1(CO)[C@H]2Cc3sc(NC(=O)COc4ccccc4)nc3[C@@H](CC(=O)O)[C@]2(C)CC[C@H]1O	-1%
Cn1ncc(CN2CCc3nc(-c4ccc(F)cc4F)[nH]c3C2)c1C1CC1	11µM*
CCOC(=O)c1ccc2nc(C)cc(Nc3cccc(C(=O)O)c3)c2c1	1%
CC(=O)N1Cc2ccccc2NC(=O)C12CCNC2 (configuration not stated)	18%[44.1 µM]
O=C1C(OCC2CC2)C2(CCCCC2)N1C1CCN(Cc2ccncc2F)CC1 (configuration not stated)	i
O=C1CC(c2ccccc2)N(C(=O)CNC(=O)c2cnccn2)CCCCCN1 (configuration not stated)	26%
COCc1cc(C[C@@H]2CC[C@H](O)[C@@H](CNCc3ccccc3)O2)no1	i
Cc1noc(-c2ccccc2OC2CCN(C(=O)CC3CCCCC3)C2)n1 (configuration not stated)	i
Cc1ccc(C)c(NC(=O)CN2C(=O)C3(SCC(=O)N3c3ccc(C)c(C)c3)c3ccccc32)c1 (configuration not stated)	11µM*
Fc1ccccc1Nc1c2c(nc3ccccc13)CCC2	-22%
CC(=O)Nc1ccc(NC(=O)c2ccc3c(c2)CCN3S(=O)(=O)c2ccc(Cl)cc2)cc1	i
